Reference: PubChem BioAssay (NCATS)
Records with an inconclusive call do not appear. Activity calls are given as the source filed them. Unless noted, calls come from the whole dose curve.

What was measured:
[1] = Cell Viability - BJ (AID 421); conditions: BJ fibroblast viability, qHTS;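 note: potency is the fitted concentration of half-maximal effect; cells exposed to compound for 40 hours at 37 °C before readout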
Outline: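 Quantitative HTS: ATP depletion in BJ cells after 40 hr compound exposure in complete culture medium, detected with CellTiter-Glo; AC50 from standard Hill fits.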

[2] = Cell Viability - Jurkat (AID 426;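 active = dose-dependent loss of cell ATP signal giving a full or clear fitted curve, ranked by lower potency value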;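 note: potency is the fitted concentration of half-maximal effect; cells exposed to compound for 40 hours at 37 °C before ATP read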); conditions: qHTS
Outline: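 Cells of the human T-cell leukemia line Jurkat (E6-1) are seeded at 5000 per well, treated with compound across a concentration range for 40 hours at 37 °C, then lysed with CellTiter-Glo; luminescence reports ATP.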

[3] = Cell Viability - Hek293 (AID 427;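 active = compounds whose dose-response curve shows a full or clear partial loss of cell viability, called from curve shape rather than a numeric limit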;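 note: potency is the fitted concentration of half-maximal effect; cells exposed to compound for 40 hours at 37 °C before reading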); conditions: qHTS
Outline: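 AC50 values derive from Hill-modelled concentration-response of ATP-based luminescence, normalized between DMSO-only and 100 uM tamoxifen controls. Cells were exposed in complete culture medium for 40 hr at 37 °C before detection.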

[4] = Cell Viability - HepG2 (AID 433); conditions: qHTS;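 note: potency is the fitted concentration of half-maximal effect; potency for ATP loss meaning cytotoxicity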
Outline: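 Cytotoxicity is scored as loss of intracellular ATP in HepG2 cells exposed to compounds for 40 h. Concentration-response curves, normalized to DMSO and 100 uM tamoxifen, give AC50 values.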

[5] = Cell Viability - MRC5 (AID 434); conditions: MRC5 lung fibroblast viability, qHTS;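 note: potency is the fitted concentration of half-maximal effect; potency reflects cytotoxicity seen as loss of intracellular ATP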
Outline: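 ATP luminescence read-out (CellTiter-Glo, 20 min RT) after 40 hr, 37 °C compound exposure of 1500 MRC5 cells/well. Data normalized to DMSO (basal) and 100 uM tamoxifen (100% inhibition); AC50 from standard Hill equation.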

[6] = Cell Viability - SK-N-SH (AID 435); conditions: SK-N-SH neuroblastoma cell viability qHTS;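 note: potency is the fitted concentration of half-maximal effect; compound exposure lasted 40 h at 37 °C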
Outline: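 Cells seeded at 1500 per well and incubated 5 hr at 37 °C. Compound added, then 40 hr at 37 °C. CellTiter-Glo added, 20 min at room temperature, luminescence read.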

[7] = target: Mitogen-activated protein kinase 10 (Mus musculus) (UniProt Q61831); assay: JNK3 AlphaScreen Assay (AID 530; active = well fitted curve in either direction with a large enough effect, not every such curve was filed as active;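 note: kinase came from lysate of stimulated human HepG2 cells; signal reports phosphorylation of biotinylated GST-cJun 1-79 at Ser73 with 10 µM ATP; % is set by controls: 0 for no effect and ±100 for the full control effect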); conditions: JNK3 lysate, c-Jun phosphorylation; series mostly up to 57.1 µM
Outline: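 Activity was read by AlphaScreen after JNK3-containing HepG2 lysate (cytokine pre-activated) phosphorylated biotinylated GST-cJun with 10 uM ATP at room temperature. Phospho-Ser73 cJun antibody with Protein-A acceptor beads provided detection.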

[8] = Cell Viability - N2a (AID 540; active = well fitted curve in the direction sought with a large enough effect; an effect the other way counts as inactive or inconclusive;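 note: cells exposed to compound for 40 h at 37 °C; plate controls were DMSO alone for no effect and tamoxifen control for full effect; nearly all actives have a fitted effect of over 45% in size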); conditions: N2a mouse neuroblastoma cell viability; activity change, negative = cytotoxicity: at 92.2 µM (top of the series)
Outline: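 Cytotoxicity was scored as loss of cellular ATP in N2a cells, a mouse neuroblastoma line. Compounds are applied in a qHTS concentration series for 40 hr at 37 °C.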

[9] = Cell Viability - NIH 3T3 (AID 541; active = well fitted curve in the direction sought with a large enough effect; an effect the other way counts as inactive or inconclusive;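 note: plate controls were DMSO alone for no effect and tamoxifen positive control for full effect; nearly all actives have a fitted effect of over 25% in size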); conditions: NIH 3T3 cell viability, qHTS; activity change, negative = cytotoxicity: at 92.2 µM (top of the series)
Outline: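 Cells seeded at 1000/well, rested 5 hr at 37 °C, then dosed and incubated 40 hr at 37 °C. CellTiter-Glo added, 20 min room temperature, luminescence read. AC50 by Hill fit.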

[10] = Cell Viability - HUV-EC-C (AID 542; active = well fitted curve in the direction sought with a large enough effect; an effect the other way counts as inactive or inconclusive; note: % is set by controls: 0 for no effect and ±100 for the full control effect; nearly all actives have a fitted effect of over 35% in size); conditions: HUV-EC-C endothelial cell viability, qHTS; series mostly up to 92.2 µM
Outline: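 Cells were seeded at 1000 per well and incubated 5 hr at 37 °C before compound addition. After 40 hr at 37 °C, CellTiter-Glo reagent was added for 20 min and luminescence read. AC50 values came from Hill-equation modelling.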

CC(O)CC(C)O (centres undefined)
inactive: Potency [1] > 92 µM | Potency [2] > 92 µM | Potency [3] > 92 µM | Potency [4] > 92 µM | Potency [5] > 92 µM | Potency [6] > 92 µM | outcome [7] | activity change, negative = cytotoxicity [8] -8.39% | Potency [9] | Potency [10]

Cc1ccc2cccnc2c1
inactive: Potency [1] > 92 µM | Potency [2] > 92 µM | Potency [3] > 92 µM | Potency [4] > 92 µM | Potency [5] > 92 µM | Potency [6] > 92 µM | outcome [7] | activity change, negative = cytotoxicity [8] -6.28% | Potency [9]

CCCCCCCCN
inactive: Potency [1] > 92 µM | Potency [2] > 92 µM | Potency [3] > 92 µM | Potency [4] > 92 µM | Potency [5] > 92 µM | Potency [6] > 92 µM | outcome [7] | activity change, negative = cytotoxicity [8] 7.89% | Potency [9]

COc1ccc(N)c(OC)c1
inactive: Potency [1] > 92 µM | Potency [2] > 92 µM | Potency [3] > 92 µM | Potency [4] > 92 µM | Potency [5] > 92 µM | Potency [6] > 92 µM | outcome [7] | activity change, negative = cytotoxicity [8] -1.93% | Potency [9]

Cc1ccccc1C=O
inactive: Potency [1] > 92 µM | Potency [2] > 92 µM | Potency [3] > 92 µM | Potency [4] > 92 µM | Potency [5] > 92 µM | Potency [6] > 92 µM | outcome [7] | activity change, negative = cytotoxicity [8] 2.15% | Potency [9]

COc1ccccc1[N+](=O)[O-]
inactive: Potency [1] > 92 µM | Potency [2] > 92 µM | Potency [3] > 92 µM | Potency [4] > 92 µM | Potency [5] > 92 µM | Potency [6] > 92 µM | outcome [7] | activity change, negative = cytotoxicity [8] -25.3% | Potency [9]

FB(F)F
inactive: Potency [1] > 92 µM | Potency [2] > 92 µM | Potency [3] > 92 µM | Potency [4] > 92 µM | Potency [5] > 92 µM | Potency [6] > 92 µM | outcome [7] | activity change, negative = cytotoxicity [8] 5.96% | Potency [9]

Cc1cccc(Br)c1
inactive: Potency [1] > 92 µM | Potency [2] > 92 µM | Potency [3] > 92 µM | Potency [4] > 92 µM | Potency [5] > 92 µM | Potency [6] > 92 µM | outcome [7] | activity change, negative = cytotoxicity [8] -13.7% | Potency [9]

Nc1ccc([N+](=O)[O-])c(N)c1
inactive: Potency [1] > 92 µM | Potency [2] > 92 µM | Potency [3] > 92 µM | Potency [4] > 92 µM | Potency [5] > 92 µM | Potency [6] > 92 µM | outcome [7] | activity change, negative = cytotoxicity [8] 0.888% | Potency [9]

NC(=O)/N=N/C(N)=O
inactive: Potency [1] > 92 µM | Potency [2] > 92 µM | Potency [3] > 92 µM | Potency [4] > 92 µM | Potency [5] > 92 µM | Potency [6] > 92 µM | outcome [7] | activity change, negative = cytotoxicity [8] 10.3% | Potency [9]

CC(=O)c1cc(C)oc1C
inactive: Potency [1] > 92 µM | Potency [2] > 92 µM | Potency [3] > 92 µM | Potency [4] > 92 µM | Potency [5] > 92 µM | Potency [6] > 92 µM | outcome [7] | activity change, negative = cytotoxicity [8] -1.61% | Potency [9]

COC(=O)c1ccccc1
inactive: Potency [1] > 92 µM | Potency [2] > 92 µM | Potency [3] > 92 µM | Potency [4] > 92 µM | Potency [5] > 92 µM | Potency [6] > 92 µM | outcome [7] | activity change, negative = cytotoxicity [8] -10.2% | Potency [9]

CCCOCC(C)OCC(C)O (centres undefined)
inactive: Potency [1] > 92 µM | Potency [2] > 92 µM | Potency [3] > 92 µM | Potency [4] > 92 µM | Potency [5] > 92 µM | Potency [6] > 92 µM | outcome [7] | activity change, negative = cytotoxicity [8] -9.53% | Potency [9]

CC1(N)CCC(C(C)(C)N)CC1 (centres undefined)
inactive: Potency [1] > 92 µM | Potency [2] > 92 µM | Potency [3] > 92 µM | Potency [4] > 92 µM | Potency [5] > 92 µM | Potency [6] > 92 µM | outcome [7] | activity change, negative = cytotoxicity [8] -2.82% | Potency [9]

CCCCC(CC)COC(=O)CCCCC(=O)OCC(CC)CCCC (centres undefined)
inactive: Potency [1] > 92 µM | Potency [2] > 92 µM | Potency [3] > 92 µM | Potency [4] > 92 µM | Potency [5] > 92 µM | Potency [6] > 92 µM | outcome [7] | activity change, negative = cytotoxicity [8] 3.75% | Potency [9]

O=C(O)CCSSCCC(=O)O
inactive: Potency [1] > 92 µM | Potency [2] > 92 µM | Potency [3] > 92 µM | Potency [4] > 92 µM | Potency [5] > 92 µM | Potency [6] > 92 µM | outcome [7] | activity change, negative = cytotoxicity [8] 1.39% | Potency [9]

CCCCC=O
inactive: Potency [1] > 92 µM | Potency [2] > 92 µM | Potency [3] > 92 µM | Potency [4] > 92 µM | Potency [5] > 92 µM | Potency [6] > 92 µM | outcome [7] | activity change, negative = cytotoxicity [8] 4.71% | Potency [9] | Potency [10]

O=C(O)c1ccc(C(=O)O)cc1
inactive: Potency [1] > 92 µM | Potency [2] > 92 µM | Potency [3] > 92 µM | Potency [4] > 92 µM | Potency [5] > 92 µM | Potency [6] > 92 µM | outcome [7] | activity change, negative = cytotoxicity [8] 0.102% | Potency [9]
